{
  "source": "PubChem BioAssay (NCATS)",
  "note": "Records with an inconclusive call do not appear. Activity calls are given as the source filed them. The call rests on the fitted dose curve; in most records, active means well fitted curve in the direction sought with a large enough effect; inconclusive means small, poorly fitted or top-dose-only effect, or another doubt; inactive means no such curve, though single readings can be large; an effect the other way counts as inactive or inconclusive.",
  "data": [
    {"molecular_target": "Protein phosphatase 1D (Homo sapiens) (UniProt O15297)", "sequence (O15297 whole entry, looked up)": "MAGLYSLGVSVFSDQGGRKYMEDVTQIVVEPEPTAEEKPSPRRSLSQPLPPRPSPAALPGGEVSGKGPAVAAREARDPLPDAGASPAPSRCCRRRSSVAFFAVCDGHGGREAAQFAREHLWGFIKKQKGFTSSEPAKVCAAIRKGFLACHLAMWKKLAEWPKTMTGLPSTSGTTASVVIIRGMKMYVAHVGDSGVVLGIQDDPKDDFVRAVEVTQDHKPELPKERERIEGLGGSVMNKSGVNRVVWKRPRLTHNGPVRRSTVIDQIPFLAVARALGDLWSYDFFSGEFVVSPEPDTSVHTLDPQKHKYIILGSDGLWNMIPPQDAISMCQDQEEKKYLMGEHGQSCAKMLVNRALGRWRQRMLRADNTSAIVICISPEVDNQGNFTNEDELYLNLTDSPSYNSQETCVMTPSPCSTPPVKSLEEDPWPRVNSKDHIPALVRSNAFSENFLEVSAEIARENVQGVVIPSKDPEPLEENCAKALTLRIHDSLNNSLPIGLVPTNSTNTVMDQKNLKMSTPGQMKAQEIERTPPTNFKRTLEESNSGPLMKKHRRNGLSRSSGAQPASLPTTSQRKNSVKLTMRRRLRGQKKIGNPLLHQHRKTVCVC", "assay": "Rhodamine-PBP qHTS Assay for Modulators of WT P53-Induced Phosphatase 1 (WIP1) (AID 1347425)", "conditions": "recombinant WIP1, Rhodamine-PBP phosphate fluorescence, real-time; series mostly up to 57.5 µM", "how_it_was_run": "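Read-out: Rhodamine-PBP fluorescence (ex 525/em 598 nm) for released Pi, read each minute for 11 min after adding 10 uM VEPPL-pS-QETFS; signal taken as f1 minus pre-substrate f0. Enzyme 5 nM WIP1 with 1 hr room-temperature compound preincubation.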", "values": [
      {"smiles": "CCCCCN=C(N)N/N=C/c1c[nH]c2ccc(OC)cc12", "outcome": "inactive"},
      {"smiles": "CCN(CC)CCOc1ccc2c(c1)C(=O)c1cc(OCCN(CC)CC)ccc1-2", "outcome": "inactive"},
      {"smiles": "C=C[C@H]1CN2CC[C@H]1C[C@@H]2[C@@H](O)c1ccnc2ccc(OC)cc12", "outcome": "inactive"},
      {"smiles": "CCN1CCN(C(=O)N[C@@H](C(=O)N[C@@H]2C(=O)N3C(C(=O)O)=C(CSc4nnnn4C)CS[C@H]23)c2ccc(O)cc2)C(=O)C1=O", "outcome": "inactive"},
      {"smiles": "CNCCCCOc1ccccc1Cc1ccccc1", "outcome": "inactive"},
      {"smiles": "Cc1c(-c2ccccc2)oc2c(C(=O)OCCN3CCCCC3)cccc2c1=O", "outcome": "inactive"},
      {"smiles": "Cc1cn([C@H]2C[C@H](F)[C@@H](CO)O2)c(=O)[nH]c1=O", "outcome": "inactive"},
      {"smiles": "CN1CCC[C@@H]1CCO[C@](C)(c1ccccc1)c1ccc(Cl)cc1", "outcome": "inactive"},
      {"smiles": "C#C[C@]1(O)CC[C@H]2[C@@H]3CCC4=Cc5oncc5C[C@]4(C)[C@H]3CC[C@@]21C", "outcome": "inactive"},
      {"smiles": "CC(=O)OCC(=O)[C@H]1CC[C@H]2[C@@H]3CCC4=CC(=O)CC[C@]4(C)[C@H]3CC[C@]12C", "outcome": "inactive"},
      {"smiles": "CCCCCCCCCCCCCC[N+](C)(C)Cc1ccccc1", "outcome": "inactive"},
      {"smiles": "CC1=C(C(=O)O)N2C(=O)[C@@H](NC(=O)[C@H](N)c3ccccc3)[C@H]2SC1", "outcome": "inactive"},
      {"smiles": "CCCN(CCc1cccs1)[C@H]1CCc2c(O)cccc2C1", "outcome": "inactive"},
      {"smiles": "C#C[C@]1(OC(C)=O)CC[C@H]2[C@@H]3CCC4=C/C(=N/O)CC[C@@H]4[C@H]3CC[C@@]21CC", "outcome": "inactive"},
      {"smiles": "CCCCN=C(N)N=C(N)N", "outcome": "inactive"},
      {"smiles": "CCCN(CCC)S(=O)(=O)c1ccc(C(=O)O)cc1", "outcome": "inactive"},
      {"smiles": "CCCCC(CC)COC(=O)/C=C/c1ccc(OC)cc1", "note": "(stereo unspecified)", "outcome": "inactive"},
      {"smiles": "CCN(CC)CCNc1ccc(CO)c2sc3ccccc3c(=O)c12", "outcome": "inactive"},
      {"smiles": "C[C@@H](O)[C@H]1C(=O)N2C(C(=O)O)=C([C@H]3CCCO3)S[C@H]12", "outcome": "inactive"},
      {"smiles": "O=C(O)CCNC(=O)c1ccccc1", "outcome": "inactive"},
      {"smiles": "CCN(CC)CCOc1ccccc1C(=O)CCc1ccccc1", "outcome": "inactive"},
      {"smiles": "COc1ccc(C(=O)c2ccccc2O)c(O)c1", "outcome": "inactive"},
      {"smiles": "CN1CCN(C2=Nc3cc(F)ccc3Cc3ccccc32)CC1", "outcome": "inactive"},
      {"smiles": "O=C1c2cccc3c2[C@H](CCC3)CN1[C@@H]1CN2CCC1CC2", "outcome": "inactive"},
      {"smiles": "CC(=O)O[C@]1(C(C)=O)CC[C@H]2[C@@H]3C=C(Cl)C4=CC(=O)CC[C@]4(C)[C@H]3CC[C@@]21C", "outcome": "inactive"},
      {"smiles": "NCCNc1cccc2ccccc12", "outcome": "inactive"}
    ]},
    {"test_system": "not listed separately", "assay": "Primary qHTS for inhibitors of La Crosse Virus (LACV) - induced cell death in SH-SY5Y cells (AID 1508616);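 further: top concentration of the series differs between compounds; higher means more rescue of cells from virus-induced death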", "conditions": "SH-SY5Y LACV cytopathicity rescue, ATP luminescence, 6 d; series mostly up to 4.29 µM", "how_it_was_run": "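Rescue of virus-induced death was read as ATPLite luminescence after 6 days at 37C, scaled between DMSO wells with LACV and without virus. Cells were SH-SY5Y, 6000/well, infected at 0.01 MOI after compound addition.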", "values": [
      {"smiles": "CCCCCN=C(N)N/N=C/c1c[nH]c2ccc(OC)cc12", "outcome": "inactive"},
      {"smiles": "C=C[C@H]1CN2CC[C@H]1C[C@@H]2[C@@H](O)c1ccnc2ccc(OC)cc12", "outcome": "inactive"},
      {"smiles": "CCN1CCN(C(=O)N[C@@H](C(=O)N[C@@H]2C(=O)N3C(C(=O)O)=C(CSc4nnnn4C)CS[C@H]23)c2ccc(O)cc2)C(=O)C1=O", "outcome": "inactive"},
      {"smiles": "O=C1C(CCS(=O)c2ccccc2)C(=O)N(c2ccccc2)N1c1ccccc1", "note": "(stereo unspecified)", "outcome": "inactive"},
      {"smiles": "CNCCCCOc1ccccc1Cc1ccccc1", "outcome": "inactive"},
      {"smiles": "O=C1OC2(c3ccccc31)c1cc(Br)c(O)c(Br)c1Oc1c2cc(Br)c(O)c1Br", "outcome": "inactive"},
      {"smiles": "CC[C@H](c1ccc(O)cc1)[C@@H](CC)c1ccc(O)cc1", "outcome": "inactive"},
      {"smiles": "Cc1c(-c2ccccc2)oc2c(C(=O)OCCN3CCCCC3)cccc2c1=O", "outcome": "inactive"},
      {"smiles": "Cc1cn([C@H]2C[C@H](F)[C@@H](CO)O2)c(=O)[nH]c1=O", "outcome": "inactive"},
      {"smiles": "C#C[C@]1(O)CC[C@H]2[C@@H]3CCC4=Cc5oncc5C[C@]4(C)[C@H]3CC[C@@]21C", "outcome": "inactive"},
      {"smiles": "O=C(Nc1ncc([N+](=O)[O-])s1)c1cccs1", "outcome": "inactive"},
      {"smiles": "CC(=O)OCC(=O)[C@H]1CC[C@H]2[C@@H]3CCC4=CC(=O)CC[C@]4(C)[C@H]3CC[C@]12C", "outcome": "inactive"},
      {"smiles": "Oc1ccc(Cl)cc1Cc1cc(Cl)ccc1O", "outcome": "inactive"},
      {"smiles": "CCC(Cc1c(I)cc(I)c(N)c1I)C(=O)O", "note": "(stereo unspecified)", "outcome": "inactive"},
      {"smiles": "CCCCCCCCCCCCCC[N+](C)(C)Cc1ccccc1", "outcome": "inactive"},
      {"smiles": "CC1=C(C(=O)O)N2C(=O)[C@@H](NC(=O)[C@H](N)c3ccccc3)[C@H]2SC1", "outcome": "inactive"},
      {"smiles": "CCCN(CCc1cccs1)[C@H]1CCc2c(O)cccc2C1", "outcome": "inactive"},
      {"smiles": "C#C[C@]1(OC(C)=O)CC[C@H]2[C@@H]3CCC4=C/C(=N/O)CC[C@@H]4[C@H]3CC[C@@]21CC", "outcome": "inactive"},
      {"smiles": "CCCCN=C(N)N=C(N)N", "outcome": "inactive"},
      {"smiles": "NS(=O)(=O)c1cc2c(cc1Cl)NC(CC1CCCC1)NS2(=O)=O", "note": "(stereo unspecified)", "outcome": "inactive"},
      {"smiles": "CCCN(CCC)S(=O)(=O)c1ccc(C(=O)O)cc1", "outcome": "inactive"},
      {"smiles": "CCCCC(CC)COC(=O)/C=C/c1ccc(OC)cc1", "note": "(stereo unspecified)", "outcome": "inactive"},
      {"smiles": "CCN(CC)CCNc1ccc(CO)c2sc3ccccc3c(=O)c12", "outcome": "inactive"},
      {"smiles": "Oc1c(Cl)cc(Cl)c(Cl)c1Cc1c(O)c(Cl)cc(Cl)c1Cl", "outcome": "inactive"},
      {"smiles": "NC(N)=NN=C(/C=C/c1ccc([N+](=O)[O-])o1)/C=C/c1ccc([N+](=O)[O-])o1", "outcome": "inactive"},
      {"smiles": "C[C@@H](O)[C@H]1C(=O)N2C(C(=O)O)=C([C@H]3CCCO3)S[C@H]12", "outcome": "inactive"},
      {"smiles": "O=C(O)CCNC(=O)c1ccccc1", "outcome": "inactive"},
      {"smiles": "CCc1oc2ccccc2c1C(=O)c1cc(I)c(O)c(I)c1", "outcome": "inactive"},
      {"smiles": "CCN(CC)CCOc1ccccc1C(=O)CCc1ccccc1", "outcome": "inactive"},
      {"smiles": "COc1ccc(C(=O)c2ccccc2O)c(O)c1", "outcome": "inactive"},
      {"smiles": "CN1CCN(C2=Nc3cc(F)ccc3Cc3ccccc32)CC1", "outcome": "inactive"},
      {"smiles": "NC(=O)n1c(O)c(C(=O)c2cccs2)c2cc(Cl)ccc21", "outcome": "inactive"},
      {"smiles": "O=C1c2cccc3c2[C@H](CCC3)CN1[C@@H]1CN2CCC1CC2", "outcome": "inactive"},
      {"smiles": "CC(=O)O[C@]1(C(C)=O)CC[C@H]2[C@@H]3C=C(Cl)C4=CC(=O)CC[C@]4(C)[C@H]3CC[C@@]21C", "outcome": "inactive"},
      {"smiles": "NCCNc1cccc2ccccc12", "outcome": "inactive"}
    ]}
  ]
}
